ssDAF-12 act: S. stercoralis DAF-12 nuclear receptor activators, primary screen, cell-based, luminescence, HEK293, GRIP1 co-expression, lit1-tk-luc | Nuclear hormone receptor DAF-12 (Strongyloides stercoralis) | HEK293 ssDAF-12/GRIP1 lit1-tk-luc reporter; % of 3 µM dafachronic acid response | activation, % at 6.8 µM | hit rate 1% among 370,000 | AID 652126, 2013;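 active means activation above the mean over all tested compounds plus 3 SD, cut at about 0.9% in these data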;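 further: 0% = DMSO-only wells and 100% = 3 µM delta7-dafachronic acid wells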
DAX1 inh-1: DAX1 (NR0B1) inhibitors, primary screen, cell-based, HEK293, Gal4-DAX1, luciferase luminescence; hit rate 0.99% among 340,000; Nuclear receptor subfamily 0 group B member 1 (Homo sapiens), P51843; inhibition, % at 6.75 µM; HEK293 Gal4-DAX1 luciferase reporter;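 active means inhibition above the mean over all tested compounds plus 3 SD, cut at about 4.2% in these data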;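 further: 0% = DAX1-transfected cells with DMSO and 100% = empty-vector control cells with DMSO; inhibition shows as a rise in luminescence from relieved DAX1 repression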
AHR act: AHR activators, primary screen, cell-based, luminescence, luciferase reporter, human; activation, % at 5 µM; AHR-responsive luciferase reporter cells; AID 2796, 2010; Aryl hydrocarbon receptor (Homo sapiens), P35869; hit rate 2.5% among 320,000; in the data active means activation above about 47%;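 further: 0% = vehicle wells and 100% = reference agonist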
Target sequence (P35869 whole entry, looked up): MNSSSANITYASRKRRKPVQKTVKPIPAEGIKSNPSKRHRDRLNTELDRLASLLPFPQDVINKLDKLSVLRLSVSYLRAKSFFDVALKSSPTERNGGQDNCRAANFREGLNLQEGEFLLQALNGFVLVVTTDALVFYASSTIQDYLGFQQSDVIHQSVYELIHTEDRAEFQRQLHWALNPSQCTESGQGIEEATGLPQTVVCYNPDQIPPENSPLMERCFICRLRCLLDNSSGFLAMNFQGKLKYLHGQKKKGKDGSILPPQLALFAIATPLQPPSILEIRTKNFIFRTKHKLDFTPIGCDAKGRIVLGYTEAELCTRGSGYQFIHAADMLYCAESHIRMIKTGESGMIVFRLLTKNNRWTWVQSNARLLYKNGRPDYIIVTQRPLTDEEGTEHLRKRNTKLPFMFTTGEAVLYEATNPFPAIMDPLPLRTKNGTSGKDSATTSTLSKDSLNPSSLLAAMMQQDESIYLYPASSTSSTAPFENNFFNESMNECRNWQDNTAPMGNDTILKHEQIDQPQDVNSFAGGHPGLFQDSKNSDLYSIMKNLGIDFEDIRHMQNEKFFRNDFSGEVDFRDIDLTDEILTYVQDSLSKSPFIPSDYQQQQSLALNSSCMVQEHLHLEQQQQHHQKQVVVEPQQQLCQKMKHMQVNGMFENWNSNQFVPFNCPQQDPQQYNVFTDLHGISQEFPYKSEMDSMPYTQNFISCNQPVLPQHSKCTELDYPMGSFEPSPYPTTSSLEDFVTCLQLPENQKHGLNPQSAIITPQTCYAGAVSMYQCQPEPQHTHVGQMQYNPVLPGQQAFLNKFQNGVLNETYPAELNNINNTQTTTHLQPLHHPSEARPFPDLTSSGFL
hgDAF-12 ag: H. glycines DAF-12 receptor agonists, primary screen, cell-based, luminescence, HEK293, GAL4 fusion, UAS-luciferase | Nuclear hormone receptor DAF-12 (Heterodera glycines), GAL4 fusion | HEK293 GAL4-hgDAF12 UAS-luciferase reporter, agonist luminescence; normalized to butyrate control | activation, % at 6.8 µM | hit rate 1.8% among 370,000 | AID 687014, 2013;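 active means activation above a cutoff set at the mean of all screened compounds plus 3 SD, cut at about 10% in these data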;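 further: 0% = DMSO wells and 100% = sodium butyrate wells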
hcDAF12 agonist: H. contortus DAF-12 nuclear receptor activators, primary screen, cell-based, luminescence, HEK293, lit1-tk-luc reporter; HEK293 hcDAF-12 lit1-tk-luc reporter; 0% DMSO, 100% Δ7-dafachronic acid; activation, % at 6.8 µM; hit rate 1.4% among 370,000; AID 652067, 2013;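 active means activation above the mean of all tested compounds plus 3 SD, cut at about 5.5% in these data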;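 further: 100% = response to 3 µM Δ7-dafachronic acid high control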
DAX1 inh-2: DAX1 (NR0B1) inhibitors on StAR promoter, primary screen, cell-based, luminescence, SF-1 (NR5A1), full-length DAX-1; HEK293T StAR-luciferase reporter, SF-1/DAX-1 repression relief; inhibition, % at 6.8 µM; hit rate 1.1% among 370,000; AID 652010, 2013;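 active means inhibition above the mean over all tested compounds plus 3 SD, cut at about 3.6% in these data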;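 further: 0% = DAX-1 cells with DMSO and 100% = cells lacking DAX-1 with DMSO; higher inhibition means more luminescence from relief of DAX-1 repression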
hgDAF12 conf: H. glycines DAF-12 receptor agonists, confirmation, cell-based, luminescence, HEK293, GAL4-LBD fusion. shares compounds with hgDAF-12 ag. HEK293 GAL4-hgDAF12 luciferase reporter, agonist mode; percent of butyrate response. activation, % at 6.8 µM. hit rate 80% among 3,300;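 active means mean activation over triplicate wells above the hit cutoff derived from the earlier primary screen, cut at about 11% in these data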;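 further: 0% = DMSO low control and 100% = 2 mM sodium butyrate high control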
LXRb DAF12 ctr: LXR agonists, Gal4 luciferase reporter, confirmation, counter-screen for hgDAF-12 agonist project, cell-based, luminescence, HEK293, H. glycines campaign; AID 743051, 2013; shares compounds with hgDAF-12 ag; activation, % at 6.8 µM; 24 h; 3,300 tested, under 10 active;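 active means mean activation of the triplicate above a set limit carried over from the primary screen, none filed active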
An asterisk follows results filed as active. Hits are enriched below; roughly 5.7% of the tested compounds scored in any of these assays.

Cc1ccc(-c2nc3ccc(Cl)cc3n2OC(=O)N(C)C)cc1 was read as ssDAF-12 act 0, DAX1 inh-1 1, AHR act 25, hgDAF-12 ag 14*, hcDAF12 agonist 5, DAX1 inh-2 2, hgDAF12 conf 12* and LXRb DAF12 ctr 1.
Screening Cc1ccc(-n2c(O)c(/C=N/NC(=O)c3ccncc3)c(=O)[nH]c2=O)cc1C returned ssDAF-12 act -1, DAX1 inh-1 1, AHR act 14, hgDAF-12 ag 2, hcDAF12 agonist 0 and DAX1 inh-2 1.
Clc1ccc2sc(C3CCNCC3)nc2c1 was read as ssDAF-12 act 0, DAX1 inh-1 2, AHR act 4, hgDAF-12 ag 16*, hcDAF12 agonist 2, DAX1 inh-2 1, hgDAF12 conf 8 and LXRb DAF12 ctr 0.
Screening COc1ccc(C(=O)C2CCCN(C3CSCCSC3)C2)cc1OC (stereo not drawn) returned ssDAF-12 act -2, DAX1 inh-1 0, AHR act 0, hgDAF-12 ag 5, hcDAF12 agonist 1 and DAX1 inh-2 3.
Screening CCCc1nc2ccc(Br)cc2c(=O)n1-c1ccc([N+](=O)[O-])c(C(F)(F)F)c1 returned ssDAF-12 act -2, DAX1 inh-1 0, AHR act 26, hgDAF-12 ag -3, hcDAF12 agonist -5 and DAX1 inh-2 -4.
NC(Cc1nc2ccccc2[nH]1)c1ccc(Cl)cc1 (stereo not drawn) was read as ssDAF-12 act 1, DAX1 inh-1 3, AHR act -6, hgDAF-12 ag 14*, hcDAF12 agonist 5, DAX1 inh-2 3, hgDAF12 conf 15* and LXRb DAF12 ctr 0.
`CCOc1ccccc1N1C(=O)NC(=O)C(CCc2ccncc2)(CCc2ccncc2)C1=O` gave ssDAF-12 act -1, DAX1 inh-1 1, AHR act 4, hgDAF-12 ag -2, hcDAF12 agonist -1 and DAX1 inh-2 -1.
`O=C(CN1C(=O)COc2ccccc21)N1CCC2(CC1)OCCO2` gave ssDAF-12 act -1, DAX1 inh-1 1, AHR act 2, hgDAF-12 ag -1, hcDAF12 agonist 0 and DAX1 inh-2 0.
`COc1ccc(CN2Cc3cc(-c4ccc(OC)cc4)ccc3-n3nncc3C2)cc1` gave ssDAF-12 act -1, hgDAF-12 ag 14*, hcDAF12 agonist 2, DAX1 inh-2 -2, hgDAF12 conf 3 and LXRb DAF12 ctr 0.

Source: PubChem
